From PubChem BioAssay (NCATS) come the findings set out here.

Each structure is given as a SMILES string. Several values for one entry are separate records, joined by “and”; a condition that tells them apart may be missing. Equal entries are not always repeated. Records with an inconclusive call do not appear. A structure can be active in one record and inactive in another. Activity calls are given as the source filed them. Calls follow the shape of the dose curve; as a rule, active = well fitted cell-killing curve with a large enough effect; inconclusive = small, poorly fitted or top-dose-only effect, or effect the other way; inactive = no such curve, though single readings can be large or run the other way.
Potency is read from the fitted curve at half-maximal effect.

This test in a line: Viability qHTS for spleen associated tyrosine kinase inhibitor (SYKi) drug resistant MV4-11 cells (AID 1963824). Also: nearly all actives have a fitted effect of over 35% in size. The settings on record: SYKi-resistant MV4-11 viability, CellTiter-Glo, 72 h; series mostly up to 45 µM; viability, % of control: at the top concentration. The source says: Department of Medicine, Hematology/Oncology
University Hospital Frankfurt, Germany.
Trials have shown promising clinical activity of the selective SYK inhibitor entospletinib in patients with high expressing HOXA9/MEIS1 acute leukemias. As the development of resistance mechanisms is a common problem in the use of targeted drugs, we performed a chemical library screen to identify drug sensitivities in SYK inhibitor resistant AML cells. […] Glucocorticoids are potent immunosuppressants which work in part by inhibiting the transcription of cytokine genes.
Described herein is a viability screen to look for activity in the SYK inhibitor drug resistant cell line against four NCATS compound libraries (MIPE 5.0, NPC, NPACT, and Kinase) totaling 11372 compounds. Active hits were reacquired for confirmation and further secondary assay testing.
SEQUENCE No. (e.g., 1, 2, 3, etc.); […] (e.g., Cells, Incubation, Reagent, etc.); VALUE; DESCRIPTION.
1; Media; 2uL; white, solid-bottom Corning assay plate.
2; Compounds; 23nL; Echo acoustic dispenser.
3; Cell; 5uL; 500 cells per well.
4: Incubation; 72hr; 37 C, 5% CO2, 95% humidity.
5; Reagent; 3uL; CellTiter-Glo reagent (Promega).
6; Incubation; 10min; room temperature.
7; Detection; Luminescence; ViewLux plate reader (PerkinElmer).
NOTES (numbers refer to Sequence numbers above
1. Quantitative high-throughput screening (qHTS) of small molecule compounds was conducted on drug resistant SYKi MV4-11 cell line.
2. Twenty-three nanoliter of small molecule compounds were added to each assay plates using the Echo acoustic dispenser (Beckman Coulter).
3. Cells were seeded into the assay plates at a final density of 500 cells in 5uL of media per well using the Multidrop Combi dispenser.
4. Plates were covered with stainless steel gasketed lids and incubated for 72 hours at standard cell culture conditions.
5. Viability was assessed by adding 3uL of CellTiter-Glo detection reagent (Promega).
6. Plates were covered with gasket lids and incubated for 10 minutes at room temperature.
7. Luminescence was measured on a ViewLux plate reader (PerkinElmer).
A general note: Quantitative high-throughput screening tests each substance at several concentrations.
Take `CC[C@]12CCCN3CCc4c(n(c5ccccc45)C(=O)C1)[C@@H]32`: the Potency is 8.41 µM (active) and 23.1 µM (active).

Regarding `CCC(c1ccc(O)cc1)C(CC)c1ccc(O)cc1` (stereo not given), the Potency is 26.3 µM (active).

For `COc1ccc(N2CCN(C(=O)c3cc4c(s3)-c3ccccc3S(=O)(=O)C4)CC2)cc1`, the “viability, % of control” value was 72.4% (inactive).

Turning to `C[C@]12C=CC(=O)C=C1[C@@H](F)C[C@@H]1[C@@H]2[C@@H](O)C[C@@]2(C)[C@H]1CC[C@]2(O)C(=O)CO`, the “viability, % of control” value was 79.9% (inactive).

As to `COC(=O)CCC(=O)OC[C@]1(C)CCC[C@@]2(C)C3CC[C@]4(C)C=CC3(CCC12)C4` (stereo not given in full), the “viability, % of control” value was 80% [at 17.3 µM] (inactive).

`O=c1c(O)c(-c2ccc(O)cc2O)oc2cc(O)cc(O)c12`: the “viability, % of control” value was 82.3% (inactive).

`Cc1cc(C)cc(Oc2ccc(CNC(=O)[C@H](C)N)cc2C)c1`: the Potency was 16.6 µM (active).

In the case of `COCCOC(=O)N1CCN(S(=O)(=O)c2cc(F)c(Oc3ccc(Cl)cc3)c(F)c2)C(C(=O)NO)C1` (stereo not given), the Potency was 5.9 µM (active).

Regarding `COc1c2c(c(C)c3c1C(=O)OC3)OC1(C)CC(O)C34OC(O)(CCC3(C)C1C2)OC4(C)C` (stereo not given), the “viability, % of control” value was 57.1% [at 17.3 µM] (inactive).

Regarding `CC(O)(CC(=O)O)CC(=O)OCc1ccc(O[C@@H]2O[C@H](CO)[C@@H](O)[C@H](O)[C@H]2O)cc1` (stereo not given in full), the “viability, % of control” value is 95.3% [at 17.3 µM] (inactive).

Consider `CCCCCCCCCCCCCCNCCO`, for which the Potency was 16.8 µM (active).

With `CC/C=C/C(O)C(O)C1=C(C)C(=O)C2(O1)C(=O)NC(OC)(C(=O)c1ccccc1)C2O` (stereo not given), the “viability, % of control” value is 96.5% [at 17.3 µM] (inactive).

As for `CCCOC(c1cc2nccc(C(=O)O)c2[nH]1)c1ccccc1Cl` (stereo not given), the “viability, % of control” value is 89.3% (inactive).

In the case of `CN(CCOc1ccc(CC2SC(=O)NC2=O)cc1)c1ccccn1` (stereo not given), the Potency is 13.3 µM (active).

With `CCn1cc(C(=O)O)c(=O)c2cc(F)c(N3CCN(C)CC3)cc21`, the Potency entry was “inactive and 16.6 µM (active)”.

On to `C[C@@H]1O[C@@H](O[C@H]2[C@H](O[C@H]3CC[C@@]4(C)C(CC[C@]5(C)C4C=C[C@]46OC[C@@]7(CCC(C)(C)C[C@H]74)[C@@H](O)C[C@]65C)[C@]3(C)CO)O[C@H](CO)[C@@H](O)[C@@H]2O[C@@H]2O[C@H](CO)[C@@H](O[C@@H]3O[C@@H](C)[C@H](O)[C@@H](O)[C@H]3O)[C@H](O)[C@H]2O)[C@H](O)[C@H](O)[C@H]1O` (stereo not given in full), for which the Potency is 4.37 µM (active).

As for `CCn1c(-c2nonc2N)nc2cnc(Oc3cccc(NC(=O)c4ccc(OCCN5CCOCC5)cc4)c3)cc21`, the Potency was 3.66 µM (active) and 5.25 µM (active).

With `COc1cc(Nc2nc3ccccc3nc2NS(=O)(=O)c2ccc(NC(=O)c3ccc(C)c(OC)c3)cc2)cc(OC)c1`, the Potency was 18.6 µM (active).

For `CN1CCc2cc(Cl)c(O)cc2[C@@H](c2cccc3c2OCC3)C1`, the Potency is 11.6 µM (active).

With `CC(C)(C)C[C@H]1N[C@@H](C(=O)NC2CCC(O)CC2)[C@H](c2cccc(Cl)c2F)[C@@]12C(=O)Nc1cc(Cl)ccc12` (stereo not given in full), the Potency was 6.61 µM (active).

`NS(=O)(=O)c1ccc(NC(=S)N2CCN(C/C=C/c3ccccc3)CC2)cc1`: the Potency was 14.8 µM (active).

For the compound `COC(=O)C1=CO[C@@H](O[C@@H]2O[C@H](CO)[C@@H](O)[C@H](O)[C@H]2O)[C@@H]2[C@@H](CO)[C@@H](O)C(O)[C@H]12` (stereo not given in full), the “viability, % of control” value is 83% [at 17.3 µM] (inactive).

Take `C=C1C(=O)OC2C=C(C)CC/C=C(\CO)CC(O)C12` (stereo not given): the Potency was 11.6 µM (active).

Consider `CN1Cc2cc(C(=O)N3CCC(C4CCNCC4)CC3)ccc2N[C@@H](CC(=O)O)C1=O`, for which the “viability, % of control” value was 102% (inactive).

For `CO[C@@H]1[C@@H](OC)[C@H](C)[C@@](O)(CC(=O)O)O[C@H]1[C@H](C)[C@H]1O[C@@]2(CC[C@@](C)([C@H]3CC[C@@](C)([C@@H]4O[C@@H]([C@H]5O[C@](C)(O)[C@H](C)C[C@@H]5C)C[C@@H]4OC4C[C@H](OC)[C@@H](OC)[C@H](C)O4)O3)O2)C[C@H](O)[C@H]1C` (stereo not given in full), the Potency was 0.596 µM (active).

Regarding `Nc1nc(Nc2ccc3c(c2)CC[C@@H](N2CCCC2)CC3)nn1-c1cc2c(nn1)-c1ccccc1CCC2`, the Potency is 0.417 µM (active).

For `CC1CCC2C(C)(C)C(O)CCC2(C)C12Cc1c(O)cc3c(c1O2)CN(C(CCC(N)=O)C(=O)O)C3=O` (stereo not given), the “viability, % of control” value is 79.1% [at 17.3 µM] (inactive).

Turning to `O[C@@H](c1cc(C(F)(F)F)nc2c(C(F)(F)F)cccc12)[C@H]1CCCCN1`, the Potency is 9.44 µM (active).

Take `CC1CC(=O)[C@]2(O)C(C(=O)OCCc3ccc(O)cc3)=CO[C@@H](O[C@@H]3O[C@H](CO)[C@@H](O)[C@H](O)[C@H]3O)[C@H]12` (stereo not given in full): the “viability, % of control” value was 105% [at 17.3 µM] (inactive).

For `O=C(CCN1CCN(CCO)CC1)N1c2ccccc2Sc2ccc(C(F)(F)F)cc21`, the “viability, % of control” value is 82.1% (inactive).

As for `COc1cc(NC(=O)c2cccc(-n3cc(NC(=O)Nc4cccc(C)c4)cn3)c2)cc(OC)c1OC`, the Potency was 9.2 µM (active).

As for `C=C1CC23CC1(O)CCC2C1=CC2OC(=O)C(C)(C2O)C1C3C(=O)O` (stereo not given), the “viability, % of control” value is 98.5% (inactive).

Regarding `CCC(=O)NS(=O)(=O)c1ccc(-c2c(-c3ccccc3)noc2C)cc1`, the Potency was 8.2 µM (active).

Take `CC1OC(OCC2OC(OC3CCC4(C)C(CCC5(C)C4CC=C4C6CC(C)(C)CCC6(C(=O)OC6OC(CO)C(O)C(O)C6O)CCC45C)C3(C)CO)C(O)C(O)C2O)C(O)C(O)C1O` (stereo not given): the viability, % of control was 96.2% [at 9.25 µM] (inactive).

For `COc1ccc(CC(NC(C)=O)C(=O)O)cc1` (stereo not given), the “viability, % of control” value was 99.3% (inactive).

As to `O=C(O)/C=C/c1cc2c(cc1O[C@@H]1O[C@H](CO)[C@@H](O)[C@H](O)[C@H]1O)OCO2`, the “viability, % of control” value is 69.4% (inactive).

Regarding `COc1cc(/C=C/C(=O)O[C@@H]2O[C@H](CO)[C@@H](O)[C@H](O)[C@H]2O)ccc1O`, the “viability, % of control” value was 94.4% (inactive).

`O=c1[nH]c2cc(C(F)(F)F)c(N3CCOCC3)cc2n(CP(=O)(O)O)c1=O`: the “viability, % of control” value is 89.6% (inactive).

For the compound `CCCCCCOC(=O)/N=C(\N)c1ccc(NCc2nc3cc(C(=O)N(CCC(=O)OCC)c4ccccn4)ccc3n2C)cc1`, the Potency is 0.82 µM (active).

Take `Cc1ccccc1N1CCN(CCc2nnc3n2CCCC3)CC1`: the “viability, % of control” value is 80.7% (inactive).
